Experimental data published in PubChem BioAssay AID1986 (Sanford-Burnham Center for Chemical Genomics, 2009).
Among all 290,000 compounds or so, about 890 (0.31%) were called active. Rule as the data show it: active = inhibition mostly above about 52% (no sharp cut-off); inactive = mostly below about 76%. This excerpt belongs to a sample that is enriched for actives.

Experiment: cell-free HIV fusion peptide-binding blockers – biochemical, uHTS, fluorescence dequenching, primary screen (AID 1986)
Settings: 30 min, stronger effect = higher value
[1] = measured here: repeat confirmation average inhibition, at 18.6 µM

Compound	inhibition (at 20 µM)	inhibition [1]
COc1ccc(S(=O)(=O)/N=C2/NC(=O)/C(=C/c3ccco3)S2)cc1	70.3% (inactive)	9.9%
c1ccc2[nH]c3cc4ncnc4cc3nc2c1	59.7% (active)	95.9%
CCN(CC)c1ccc2c(Cl)cc(=O)oc2c1	3.7% (inactive)	
COC(=O)C(=Cc1ccc(-c2ccsc2C(=O)OC)o1)C(=O)OC	-1% (inactive)	
O=C(O)c1ccc(Cl)cc1Nc1nc2cc(Cl)ccc2o1	67.6% (active)	
Cc1ccc(C)c(NC(=O)CSc2nnc(C3CCCCC3)o2)c1	-1.1% (inactive)	
CCCN1C(=O)/C(=C/c2c(N3CCNC(=O)C3CC(=O)OCC)nc3c(C)cccn3c2=O)SC1=S (stereo unspecified)	146% (inactive)	
CCOC(=O)CC1C(=O)NCCN1c1nc2ccc(C)cn2c(=O)c1/C=C1\SC(=S)N(C(C)CC)C1=O (stereo unspecified)	148% (inactive)	
CC(=O)CC(c1ccc([N+](=O)[O-])cc1)c1c(O)c2ccccc2oc1=O (stereo unspecified)	3.8% (inactive)	
CC(=O)c1cc(NC(=O)c2cccc(C(F)(F)F)c2)c(=O)oc1/C=C/N(C)C	75.6% (active)	91.6%
CC1CCN(C(=O)CSc2nc3ccccc3c(=O)[nH]2)CC1	-0.9% (inactive)	
Cc1oc2cc3oc(=O)cc(C)c3cc2c1C	1% (inactive)	
COCCN(C(=O)Nc1ccc(OC)cc1OC)C1CCN(C(C)C)CC1	-0.7% (inactive)	
CCOC(=O)c1c(NC(=O)N/N=C/c2ccc(O)c(OC)c2)sc(C(C)=O)c1C	-2.2% (inactive)	
NCCCNc1ccc([N+](=O)[O-])cc1C(F)(F)F	0.6% (inactive)	
COc1ccc2c(Cl)c(C(=O)N/N=C3\CCCC(=O)C3)sc2c1	77.7% (active)	
CCc1nnc(NS(=O)(=O)c2ccc(NC(=S)NC(=O)/C=C/c3ccc(OC)cc3)cc2)s1	34.6% (inactive)	
CN(C)/N=C/c1c(O)ccc2ccccc12	-5.1% (inactive)	
Cn1c(CC(=O)Nc2ccc(Cl)cc2)nnc1SCC(=O)N1CCOCC1	-1% (inactive)	
CCC(C)NC(=O)CN1C(=O)NC2NC(=O)NC21 (stereo unspecified)	0.8% (inactive)	
COc1ccc(N=C2NC(=O)CS2)c([N+](=O)[O-])c1	-1.1% (inactive)	
COc1cc(/C=C2/C(=O)NN(c3cccc(Cl)c3)C2=O)cc(OC)c1O	104% (active)	80.5%
C=CCNCCCCOc1ccccc1-c1ccccc1	-2% (inactive)	
Clc1ccc(-c2nnc(Sc3nc4ccccc4o3)c3ccccc23)cc1	-0.2% (inactive)	
Cc1ccc(N=C2NC(=O)/C(=C/C=C/c3ccco3)S2)cc1	52.6% (inactive)	1.5%
Nc1nnc(CC(=O)N/N=C/c2ccc([N+](=O)[O-])cc2)s1	-2.4% (inactive)	
